Where a name gives a salt, the structure may show the parent alone.
Assays:
Assay in all cases: Euclidean distance of Cell Painting phenotypic profile (signed KS, 77 features) to DMSO centroid (dimensionless distance); 5 or 10 uM (library dependent); higher = stronger phenotypic change vs DMSO (phenoactivity)
Details in all cases: 48 h
786-O = tested on: 786-O
Procedure, shortened: (§1)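 Harmony extracted 77 features from 20X confocal images (9 fields/well) of stained cells, scoring each as a signed Kolmogorov-Smirnov statistic against same-plate vehicle wells. The cells, five cancer lines and a healthy fibroblast line, had received library compounds for 48 h at 10 or 5 uM depending on library, with 0.1% DMSO final. Phenoactivity is the Euclidean distance from each plate-position-corrected, correlation-weighted, top-dose replicate-averaged profile to the median vehicle profile.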

A549 = tested on: A549
Procedure, shortened: as §1

DU145 = tested on: DU145
Procedure, shortened: as §1

FB = tested on: FB
Procedure, shortened: as §1

HEPG2 = tested on: HEPG2
Procedure, shortened: as §1

OVCAR4 = tested on: OVCAR4
Procedure, shortened: as §1

## CCCCOc1cc(C(=O)OCCN(CC)CC)ccc1N [Oxybuprocaine HCl]
786-O
  Euclidean distance: 1.13
A549
  Euclidean distance: 0.889
DU145
  Euclidean distance: 1.18
FB
  Euclidean distance: 0.902
HEPG2
  Euclidean distance: 0.935
OVCAR4
  Euclidean distance: 1.1

## Nc1ccc2cc3ccc(N)cc3nc2c1 [Proflavine]
786-O
  Euclidean distance: 3.98
A549
  Euclidean distance: 3.75
DU145
  Euclidean distance: 4
FB
  Euclidean distance: 4.15
HEPG2
  Euclidean distance: 4.17
OVCAR4
  Euclidean distance: 4.45

## Nc1ncnc2n[nH]c(Nc3ccc(F)cc3)c12
786-O
  Euclidean distance: 0.861
A549
  Euclidean distance: 2.17
DU145
  Euclidean distance: 1.25
FB
  Euclidean distance: 1.67
HEPG2
  Euclidean distance: 0.599
OVCAR4
  Euclidean distance: 1.4

## CN[C@H]1CC[C@@H](c2ccc(Cl)c(Cl)c2)c2ccccc21 [Sertraline HCl]
786-O
  Euclidean distance: 2.46
A549
  Euclidean distance: 2.13
DU145
  Euclidean distance: 1.74
FB
  Euclidean distance: 2.83
HEPG2
  Euclidean distance: 4.1
OVCAR4
  Euclidean distance: 2.02

## CN1CCN(c2cccc(Nc3nc4c(-c5ccc(S(C)(=O)=O)cc5)cccn4n3)c2)CC1
786-O
  Euclidean distance: 1.38
A549
  Euclidean distance: 1.14
DU145
  Euclidean distance: 1.07
FB
  Euclidean distance: 1.26
HEPG2
  Euclidean distance: 0.565
OVCAR4
  Euclidean distance: 1.25

## OCCN1C[C@H](O)[C@@H](O)[C@H](O)[C@H]1CO [Miglitol]
786-O
  Euclidean distance: 1.4
A549
  Euclidean distance: 0.649
DU145
  Euclidean distance: 1.16
FB
  Euclidean distance: 0.979
HEPG2
  Euclidean distance: 0.675
OVCAR4
  Euclidean distance: 1.27

## CC(=O)OCC(=O)[C@@]1(O)CC[C@H]2[C@@H]3CCC4=CC(=O)CC[C@]4(C)[C@H]3C(=O)C[C@@]21C [Cortisone acetate]
786-O
  Euclidean distance: 1.03
A549
  Euclidean distance: 0.746
DU145
  Euclidean distance: 1.1
FB
  Euclidean distance: 1.06
HEPG2
  Euclidean distance: 0.755
OVCAR4
  Euclidean distance: 1.67

## CNC(=O)c1cc(Oc2ccc(NC(=O)Nc3cc(C(C)(C)C)nn3-c3ccc4ncccc4c3)c(F)c2)ccn1 [DCC-2036 (Rebastinib)]
786-O
  Euclidean distance: 2.89
A549
  Euclidean distance: 3.75
DU145
  Euclidean distance: 4.62
FB
  Euclidean distance: 2.57
HEPG2
  Euclidean distance: 2.72
OVCAR4
  Euclidean distance: 2.63

## C/C(=C\C(=O)OCCCCCCCCC(=O)O)C[C@@H]1OC[C@H](C[C@@H]2O[C@H]2[C@@H](C)[C@H](C)O)[C@@H](O)[C@H]1O [Mupirocin calcium]
786-O
  Euclidean distance: 1.28
A549
  Euclidean distance: 0.948
DU145
  Euclidean distance: 1.83
FB
  Euclidean distance: 0.82
HEPG2
  Euclidean distance: 0.518
OVCAR4
  Euclidean distance: 1.26

## O=C1OC(OC(=O)c2cccnc2Nc2cccc(C(F)(F)F)c2)c2ccccc21 (stereo not drawn) [Talniflumate]
786-O
  Euclidean distance: 0.81
A549
  Euclidean distance: 0.859
DU145
  Euclidean distance: 0.922
FB
  Euclidean distance: 0.783
HEPG2
  Euclidean distance: 0.818
OVCAR4
  Euclidean distance: 1

## Oc1cc(O)c2c(c1)OC(c1ccc(O)c(O)c1)C(O)C2 (single isomer, unassigned; (+)) [(+)-Catechin]
786-O
  Euclidean distance: 0.785
A549
  Euclidean distance: 0.904
DU145
  Euclidean distance: 0.506
FB
  Euclidean distance: 0.842
HEPG2
  Euclidean distance: 0.247
OVCAR4
  Euclidean distance: 0.849

## O=C1c2ccccc2C(=O)c2c1ccc(O)c2O [Alizarin]
786-O
  Euclidean distance: 1.65
A549
  Euclidean distance: 1.45
DU145
  Euclidean distance: 1.35
FB
  Euclidean distance: 1.58
HEPG2
  Euclidean distance: 1.48
OVCAR4
  Euclidean distance: 1.07

## CCCC(=O)O[C@]1(C(=O)COC(C)=O)CC[C@H]2[C@@H]3C[C@H](F)C4=CC(=O)C=C[C@]4(C)[C@@]3(F)[C@@H](O)C[C@@]21C [Difluprednate]
786-O
  Euclidean distance: 1.73
A549
  Euclidean distance: 2.5
DU145
  Euclidean distance: 2.59
FB
  Euclidean distance: 1.74
HEPG2
  Euclidean distance: 0.695
OVCAR4
  Euclidean distance: 1.82

## C[C@H]1COc2c(N3CCN(C)CC3)c(F)cc3c(=O)c(C(=O)O)cn1c23 [Levofloxacin hydrate]
786-O
  Euclidean distance: 1.06
A549
  Euclidean distance: 0.678
DU145
  Euclidean distance: 1.07
FB
  Euclidean distance: 1.25
HEPG2
  Euclidean distance: 0.54
OVCAR4
  Euclidean distance: 1.57

## Cc1cc2ncnn2cc1Nc1ncc2c(n1)n(C1CCOCC1)c(=O)n2C
786-O
  Euclidean distance: 1.35
A549
  Euclidean distance: 1.07
DU145
  Euclidean distance: 1.33
FB
  Euclidean distance: 1.79
HEPG2
  Euclidean distance: 0.714
OVCAR4
  Euclidean distance: 0.718

## CC[C@@H]1C(=O)OC[C@@H]1Cc1cncn1C [Pilocarpine HCl]
786-O
  Euclidean distance: 1.14
A549
  Euclidean distance: 0.624
DU145
  Euclidean distance: 0.725
FB
  Euclidean distance: 0.78
HEPG2
  Euclidean distance: 0.698
OVCAR4
  Euclidean distance: 1.49

## CCOc1cc(CC(=O)N[C@@H](CC(C)C)c2ccccc2N2CCCCC2)ccc1C(=O)O [Repaglinide]
786-O
  Euclidean distance: 1.98
A549
  Euclidean distance: 0.783
DU145
  Euclidean distance: 1.26
FB
  Euclidean distance: 1.42
HEPG2
  Euclidean distance: 1.04
OVCAR4
  Euclidean distance: 1.55

## C/C(=C\C(=O)Nc1ccccc1C(=O)O)c1ccc2ccccc2c1
786-O
  Euclidean distance: 0.939
A549
  Euclidean distance: 1.46
DU145
  Euclidean distance: 1.76
FB
  Euclidean distance: 1.59
HEPG2
  Euclidean distance: 0.714
OVCAR4
  Euclidean distance: 0.731

## NC(=O)[C@@H]1CC[C@@H]2CN1C(=O)N2OS(=O)(=O)O [Avibactam sodium]
786-O
  Euclidean distance: 1.03
A549
  Euclidean distance: 0.85
DU145
  Euclidean distance: 0.722
FB
  Euclidean distance: 0.925
HEPG2
  Euclidean distance: 0.607
OVCAR4
  Euclidean distance: 1.24

## COc1ccc(C2CC(=O)c3c(O)cc(OC4OC(COC5OC(C)C(O)C(O)C5O)C(O)C(O)C4O)cc3O2)cc1OC (stereo not drawn) [Methyl-Hesperidin]
786-O
  Euclidean distance: 0.924
A549
  Euclidean distance: 0.527
DU145
  Euclidean distance: 1.16
FB
  Euclidean distance: 0.637
HEPG2
  Euclidean distance: 0.966
OVCAR4
  Euclidean distance: 1.25

## Cc1ccc(C(=O)N(CCCN)[C@@H](c2oc3cc(Cl)ccc3c(=O)c2Cc2ccccc2)C(C)C)cc1
786-O
  Euclidean distance: 3.9
A549
  Euclidean distance: 3.16
DU145
  Euclidean distance: 3.86
FB
  Euclidean distance: 2.4
HEPG2
  Euclidean distance: 2.19
OVCAR4
  Euclidean distance: 3.2

## CCCC(C(=O)OCCN(CC)CC)(c1ccccc1)c1ccccc1 [Proadifen HCl]
786-O
  Euclidean distance: 1.14
A549
  Euclidean distance: 1.1
DU145
  Euclidean distance: 2.58
FB
  Euclidean distance: 1.59
HEPG2
  Euclidean distance: 1.89
OVCAR4
  Euclidean distance: 1.13

## C[C@]12CCC(=O)C=C1[C@@H]1C[C@@H]1[C@H]1[C@@H]3[C@@H]4C[C@@H]4[C@@]4(CCC(=O)O4)[C@@]3(C)CC[C@@H]12 [Drospirenone]
786-O
  Euclidean distance: 0.972
A549
  Euclidean distance: 0.987
DU145
  Euclidean distance: 0.866
FB
  Euclidean distance: 0.787
HEPG2
  Euclidean distance: 0.612
OVCAR4
  Euclidean distance: 0.995

Source: the supplement of paper PMC10127200
